Shown are actives, neighbours in structure and some others; about 4.2% of the full set was active somewhere.
VDR inhibitor = vitamin D3 receptor (human) inhibition. VDR-SRC2-3 peptide fluorescence polarization, 2 h. P11473. Potency, µM, without a hit: max response, negative = inhibition, hits mostly inhibitors. 0.93% of 400,000 active
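FP read-out; VDR + SRC2-3 coactivator peptide; 23 nl compound by pintool; 2 h RT incubation; reagents held at 4 deg C, protected from light.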
ALOX12 inh = blocks human arachidonate 12S-lipoxygenase | purified 12hLO, xylenol orange hydroperoxide absorbance | Potency, µM (highest dose often 108 µM), without a hit: top-dose activity change, negative = inhibition, most hits filed as inhibitors | 1.1% of 580,000 active | AID 1671190
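Hydroperoxide product was detected by ferrous iron/xylenol orange as the 573 to 405 nm absorbance ratio. Arachidonic acid at 40 uM (final) was turned over for 30 min at room temperature by 150 nM human 12hLO, pH 7.0 Hepes buffer, after 15 min compound preincubation.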
PLK1 PBD block = blocks phosphopeptide binding to human PLK1 polo-box domain; P53350; Plk1 PBD binding of FITC phosphopeptide, fluorescence polarization; Potency, µM, for inactives: max response, negative = inhibition, usual class: inhibitors; 2.8% of 360,000 active; note: series mostly up to about 57 µM; nearly all actives have a fitted effect of over 65% in size
Target sequence (P53350 whole entry, looked up, the tested form may be a part): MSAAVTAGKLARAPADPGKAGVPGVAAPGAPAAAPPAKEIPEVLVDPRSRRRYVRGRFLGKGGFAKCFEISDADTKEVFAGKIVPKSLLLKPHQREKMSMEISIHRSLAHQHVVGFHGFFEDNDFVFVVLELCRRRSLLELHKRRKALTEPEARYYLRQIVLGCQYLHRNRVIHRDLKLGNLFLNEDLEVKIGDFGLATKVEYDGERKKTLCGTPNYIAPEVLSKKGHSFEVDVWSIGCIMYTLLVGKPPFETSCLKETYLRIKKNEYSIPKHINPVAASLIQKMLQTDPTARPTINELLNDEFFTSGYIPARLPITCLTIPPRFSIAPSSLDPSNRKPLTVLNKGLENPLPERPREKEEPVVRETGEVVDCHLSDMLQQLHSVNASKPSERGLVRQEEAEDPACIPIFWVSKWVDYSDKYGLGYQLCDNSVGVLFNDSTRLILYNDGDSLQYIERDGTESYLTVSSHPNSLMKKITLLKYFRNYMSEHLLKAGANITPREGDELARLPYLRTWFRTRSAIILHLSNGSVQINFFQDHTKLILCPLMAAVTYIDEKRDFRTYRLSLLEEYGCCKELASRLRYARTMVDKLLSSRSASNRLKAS
Sfp PPTase inh = blocks B. subtilis Sfp PPTase activity; Potency, µM, for the others: largest response in the series, negative = inhibition, most hits filed as inhibitors; Q9F4F7; AID 1490; 3.5% of 310,000 active; Biochemical Sfp PPTase activity, qHTS;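 note: the enzyme is Sfp with the accession as filed and its product quenches rhodamine fluorescence; 0% = enzyme reaction without inhibitor and -100% = no enzyme wells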
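Reaction rates are the 30-min fluorescence difference (ex 525, em 598 nm) in wells containing 15 nM Sfp, 5 uM rhodamine-CoA and 12.5 uM BHQ-2-YbbR at pH 7.6 with 10 mM MgCl2.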
* marks the source's active call; other numbers are inactive results; ? = inconclusive; . = not tested or not shown; [ ] = dose if it differs, or a comment. Calls come from the whole dose curve; as a rule, active = well fitted curve in the direction sought with a large enough effect; inconclusive = small, poorly fitted or top-dose-only effect, or another doubt; inactive = no such curve, though single readings can be large; an effect the other way counts as inactive or inconclusive. Unless noted, % is set by controls: 0 for no effect and ±100 for the full control effect; potency is the fitted concentration of half-maximal effect.

SMILES	VDR inhibitor	ALOX12 inh	PLK1 PBD block	Sfp PPTase inh
C[N+]1(CC(=O)OC2CCCCCCCCCCC2)CCCC1	-19%	45µM*	-4%	0%
COc1ccccc1-c1cc(C(=O)NC2CCN(C)CC2)c2ccc(Cl)c(C)c2n1	12%	?	-5%	56µM*
CN(C)[C@@H]1CN(Cc2ccc(F)cc2F)CC[C@@H]1CNC(=O)C1CC1	.	67%	.	.
Cc1cc(N2CCOCC2)nc(N2CCN(C(=O)Nc3ccc(F)cc3)CC2)n1	.	-17%	.	.
O=[N+]([O-])c1cccc(N/N=C/c2ccc(N3CCOCC3)cc2)c1	-2%	?	-15%	0%
O=C(C=Cc1ccccn1)c1ccccc1	20µM*	?	?	.
COc1ccc(-c2nnc(SCC(=O)NNC(=O)Cc3ccccc3)n2C)cc1OC	40µM*	17%	27µM*	-1%
O=C(O)CCCC[C@@H]1SC[C@H]2NC(=O)N[C@@H]12	.	.	.	12%
CN(O)/C=N/C(=S)Nc1ccc(Cl)cc1Cl	?	?	30µM*	?
COc1ccc(S(=O)(=O)N2CCC(C(=O)N[C@@H](C)C(=O)N3CCCCCC3)CC2)cc1	-16%	-2%	-4%	9%
Cc1ccc(-c2csc(N3CCN(c4ccc5nc(-c6ccncc6)n(CCN6CCCCC6)c5c4)CC3)n2)cc1	-18%	.	?	56µM*
CCOC(=O)C1=C(C)OC(n2cccc2)=C(C#N)C1c1ccc(OC)c(OC)c1 (centres undefined)	.	9%	.	.
CCC1C(=O)NCCN1Cc1cn(-c2cccc(F)c2)nc1-c1ccc(C)o1 (centres undefined)	.	-9%	.	.
COc1ccccc1-[n+]1c(C)cc(/C=C2\Sc3ccccc3N2C)cc1C	-7%	-8%	17%	-28%
CCN(CC(=O)NCc1cccs1)C(=O)CCC(=O)c1ccc(C)cc1	-4%	28µM*	-2%	.
CCOc1ccccc1NC(=S)Nc1ccc2cn[nH]c2c1	-9%	?	-22%	-20%
Cc1ccc(NC(=O)CSc2ccc3c(c2)OCCCO3)c(Br)c1	.	3%	.	.
CCCc1nc2ccc(C(=O)OC)cn2c1Cc1ccccc1OC	.	0%	.	.
Cc1nc2c(O)cccc2c(=O)[nH]1	-2%	?	.	56µM*
CNC(=S)NNc1nc(N2CCOCC2)nc(N2CCOCC2)n1	2%	-10%	-9%	2.2µM*
Cc1ccc(C(=O)Nc2ccc(S(=O)(=O)O)c3cc(S(=O)(=O)O)cc(S(=O)(=O)O)c23)cc1NC(=O)c1cccc(NC(=O)Nc2cccc(C(=O)Nc3cc(C(=O)Nc4ccc(S(=O)(=O)O)c5cc(S(=O)(=O)O)cc(S(=O)(=O)O)c45)ccc3C)c2)c1	22µM*	-14%[57.4 µM]	.	-3%
Cc1ccc2nc3c(nc2c1C)C(O)=C3O	?	265%	11µM*	-16%
CCCCOCC1CN(CCCC)S(=O)(=O)c2c(Oc3ccc(OC)cc3)cccc2O1 (centres undefined)	.	-13%	.	.
COc1coc(C(O)C[N+](=O)[O-])cc1=O (centres undefined)	1%	-23%	-7%	32µM*
CCn1cc(C(=O)NC(=S)Nc2ccccc2Br)cn1	15%	28µM*	-6%	-7%
SMILES	VDR inhibitor	ALOX12 inh	PLK1 PBD block	Sfp PPTase inh
COc1ccc(CN2CCN(C(=O)c3cccc4ccccc34)CC2)cc1OC	-14%	37%	-14%	?
CCn1c(SCC(=O)c2ccc(Cl)cc2)nnc1-c1ccoc1C	?	?	-19%	-93%
CN1C=CC=C/C1=C1\SC(=S)N(c2ccccc2)C1=O	?	?	-19%	25µM*
CN(C)/C=C1/NC(=S)NC1=O	4%	?	-5%	79µM*
CCOc1ccc(N2C(=O)CS/C2=C(\C(Cl)=C(Cl)Cl)[N+](=O)[O-])cc1	18%	.	-14%	2%
CC(=O)/C=C\c1ccccc1OC(=O)c1cc2ccccc2oc1=O	-25%	6%	-7%	-5%
CCCn1ncc(CN2CCC(n3nccc3NC(=O)c3ccccc3OC)CC2)c1C	-9%	16%	3%	7%
O=C(Nc1ccc2c(c1)CCCN2C(=O)c1cccs1)c1cccc(C(F)(F)F)c1	0%	?	.	.
O=C(O)Cc1coc2ccc3ccccc3c12	-1%	-2%	3%	-4%
Cc1cccc(NC(=S)NCCc2ccccc2)n1	-5%	20µM*	34µM*	56µM*
CN(C)NC(=S)NC1CCS(=O)(=O)C1 (centres undefined)	18%	0%	-1%	79µM*
Nc1cc(N)nc(SCC(=O)Nc2ccc(Br)cc2Cl)n1	-21%	6%	11µM*	12%
COc1ccc(NC(=O)Cn2cc(C#N)c3ccccc32)cc1OC	.	0%	.	.
CN(C)c1ccc(/C=N/NC(=O)C(O)(c2ccccc2)c2ccccc2)o1	?	?	-16%	2.8µM*
O=C(CSc1nc2ccccc2s1)Nc1cc(C(=O)O)cc(C(=O)O)c1	-16%	44%	?	56µM*
O=C(O[C@@H]1OC2COC(=O)c3cc(O)c(O)c(O)c3-c3c(cc(O)c(O)c3O)C(=O)O[C@@H]([C@H]1O)[C@@H]2O)c1cc(O)c(O)c(O)c1	-17%	.	9.5µM*	4.5µM*
Cc1cccc(C(=O)NNC(=S)NC(=O)/C=C/c2cccs2)c1	.	35µM*	.	.
Cc1cc(S(=O)(=O)NCC(c2ccc(N(C)C)cc2)N2CCOCC2)ccc1F (centres undefined)	11%	-4%	.	.
CC(OC(=O)CCCC(=O)Nc1ccc(F)cc1)C(=O)c1ccccc1 (centres undefined)	-17%	-5%	5%	21%
CCc1nn(CC(=O)NC(C)CCc2ccccc2)c(=O)c2cc3occc3n12 (centres undefined)	?	-14%	24µM*	17%
CS(=O)(=O)N1CCc2[nH]cnc2C12CCN(C(=O)C1CCCC1)CC2	.	13%	.	.
COc1ccccc1/C=C/C=N/n1c(-c2cc(-c3ccccc3)n[nH]2)n[nH]c1=S	-10%	10µM*	-19%	0%
NNc1nc2ccc(F)cc2s1	?	6.3µM*	-24%	-19%
O=C1Nc2ccccc2SC1=Cc1ccccc1	.	2%	-5%	.
Cc1ccc(Nc2n[nH]c(=S)s2)cc1F	?	40µM*	?	.
SMILES	VDR inhibitor	ALOX12 inh	PLK1 PBD block	Sfp PPTase inh
CCOC1=C2[C@H](c3ccccc3Cl)N(S(=O)(=O)c3ccc(C)cc3)C[C@H]2C(C#N)(C#N)C(C#N)(C#N)C1	.	?	27µM*	.
NS(=O)(=O)c1cccc(NC(=O)COC(=O)CC2CC3CCC2C3)c1 (centres undefined)	2%	12%	3%	18%
C=CCn1cc(/C=N/Nc2nc3ccccc3[nH]2)c2ccccc21	-8%	?	-8%	16µM*
CCOC(=O)N1CCN(C(=O)CN(c2cccc(C(F)(F)F)c2)S(=O)(=O)c2ccccc2)CC1	-8%	-7%	-6%	9%
Cc1cc(C(=O)Nc2ccc(Nc3ccccc3)cc2)ccc1[N+](=O)[O-]	25µM*	89%	3.4µM*	20%
Cc1ccc(-c2ccc(/C=N/c3ncn[nH]3)o2)cc1Cl	-5%	1%	-6%	56µM*
CSc1ncc(CN2CCN(C3CCCC3)C(CCO)C2)cn1 (centres undefined)	-9%	-4%	-1%	-3%
